PI5P4K alpha inh: blocks human PI5P4K alpha kinase activity | max response, % | P48426 | PI5P4Kalpha enzyme, ADP-Glo luminescence, 60 min; hits give low values | AID 652105 | 330,000 compounds, 1.2% hits; active = max response of -50% or lower; inconclusive = between -30% and -50%; inactive = -30% or higher; also: value at the top dose of about 77 µM; % is scaled to controls: 0 for no effect and ±100 for the full control effect
Target sequence (P48426 whole entry, looked up): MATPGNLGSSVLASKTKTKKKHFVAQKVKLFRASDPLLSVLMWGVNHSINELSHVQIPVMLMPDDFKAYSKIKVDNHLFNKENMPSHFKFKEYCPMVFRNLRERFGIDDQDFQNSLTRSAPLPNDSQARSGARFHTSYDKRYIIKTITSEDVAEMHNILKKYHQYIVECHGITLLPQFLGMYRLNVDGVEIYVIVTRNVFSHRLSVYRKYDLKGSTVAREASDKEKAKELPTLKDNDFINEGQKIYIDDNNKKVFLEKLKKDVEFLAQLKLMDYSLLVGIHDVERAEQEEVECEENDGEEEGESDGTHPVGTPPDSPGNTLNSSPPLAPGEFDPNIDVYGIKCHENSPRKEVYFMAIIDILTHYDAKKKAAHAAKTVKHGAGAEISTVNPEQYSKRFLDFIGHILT
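ADP-Glo luminescence end-point read after a 60 min room-temperature kinase reaction of PI5P4Kalpha plus substrate, initiated with ATP at 5 microM final. Buffer: 0.038 M HEPES pH 7.4, EGTA, 0.1% CHAPS, 5% DMSO.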
JMJD2A Tudor: inhibitors of human JMJD2A Tudor domain. O75164. Potency, µM (series often up to 114 µM), inactives show at the highest dose activity change, negative = inhibition, hits mostly inhibitors. 390,000 compounds, 4.4% hits. AlphaScreen JMJD2A-Tudor / H3K4me3 peptide binding. AID 504339; also: potency is read from the fitted curve at half-maximal effect; % is scaled to controls: 0 for no effect and ±100 for the full control effect; nearly all actives have a fitted effect of over 50% in size
L3MBTL1 inh-1: blocks human L3MBTL1. Q9Y468. AlphaScreen L3MBTL1–H3K9me1 peptide binding. 230,000 compounds, 0.66% hits. Potency, µM (highest dose often 57.1 µM), without a hit: at the highest dose activity, negative = inhibition, actives largely listed as inhibitors. AID 485360; also: potency is read from the fitted curve at half-maximal effect; % is scaled to controls: 0 for no effect and ±100 for the full control effect; nearly all actives have a fitted effect of over 60% in size
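L3MBTL1 (50 nM) pre-complexed 30 min with biotinylated H3(1-15)K9me1 peptide (75 nM), then compounds added for 30 min at room temperature; AlphaScreen streptavidin donor/nickel chelate acceptor beads (10 ug/mL final) read after 30 min dark incubation.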
HP1b binding inh: HP1-beta chromodomain-methylated histone interaction inhibition. P83916. AlphaScreen HP1-beta / biotin-H3K9me3 peptide binding. Potency, µM (doses to about 114 µM), for inactives: top-dose activity change, negative = inhibition, hits mostly inhibitors. 390,000 compounds, 0.56% hits; also: potency is read from the fitted curve at half-maximal effect; nearly all actives have a fitted effect of over 70% in size
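HP1-beta protein (50 nM final) preincubated 30 min at room temperature with biotinylated H3(1-18)K9me3 peptide (50 nM) in PBS pH 7.4, 0.01% Tween-20, then compound added for 30 min. AlphaScreen streptavidin donor/nickel chelate acceptor beads (10 ug/mL final), 30 min dark, luminescence read.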
G9a inh: G9a (human) methyltransferase inhibition; Q96KQ7; G9a H3K9 monomethylation, AlphaScreen, 2 h; Potency, µM (top dose mostly 102 µM), for inactives: top-dose activity, negative = inhibition, usual class: inhibitors; 350,000 compounds, 8.8% hits; AID 504332; also: potency is read from the fitted curve at half-maximal effect; % is scaled to controls: 0 for no effect and ±100 for the full control effect; nearly all actives have a fitted effect of over 75% in size
Target sequence (Q96KQ7 913-1193 limits assumed): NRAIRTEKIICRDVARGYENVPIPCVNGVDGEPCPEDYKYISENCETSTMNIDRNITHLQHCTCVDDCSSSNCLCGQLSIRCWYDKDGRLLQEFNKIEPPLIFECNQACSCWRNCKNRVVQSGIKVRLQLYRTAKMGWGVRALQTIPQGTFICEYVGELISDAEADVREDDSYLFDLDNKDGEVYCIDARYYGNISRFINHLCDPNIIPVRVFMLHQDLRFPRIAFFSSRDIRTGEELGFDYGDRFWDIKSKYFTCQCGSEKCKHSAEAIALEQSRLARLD
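Enzyme 20 nM + cpd, 15 min RT; add b-H3K9 pep 500 nM / SAM 20 uM; 2 h RT; anti-H3K9me1 Ab 0.5 ug/mL + SA donor / anti-rabbit acceptor beads 20 ug/mL each, 10 min; AlphaScreen read.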
BAZ2B block: BAZ2B (human) inhibition. Potency, µM (doses to about 114 µM), without a hit: at the top dose activity change, negative = inhibition, most hits filed as inhibitors. 360,000 compounds, 4.4% hits. AID 504333. AlphaScreen BAZ2B-H3K14Ac peptide displacement. Q9UIF8; also: potency is read from the fitted curve at half-maximal effect; % is scaled to controls: 0 for no effect and ±100 for the full control effect; nearly all actives have a fitted effect of over 60% in size
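Complex of BAZ2B and biotin-H3K14Ac (50 nM apiece) forms over 30 min at RT, then faces library compounds up to 110 uM for another 30 min; AlphaScreen beads added, 20 min dark incubation, luminescence read.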
L3MBTL1 inh-2: validation of human L3MBTL1 methyl-lysine binding inhibitors; L3MBTL1 methyl-lysine binding inhibition, biochemical qHTS; Potency, µM, usual class: inhibitors; 500 compounds, 91% hits; shares compounds with L3MBTL1 inh-1; also: potency is read from the fitted curve at half-maximal effect; nearly all actives have a fitted effect of over 70% in size
L3MBTL1 ctr: interferes with AlphaScreen signal in L3MBTL1 counterscreen; AlphaScreen counterscreen, signal inhibition; shares compounds with L3MBTL1 inh-1; 500 tested, under 10 active; Potency, µM (highest dose often 57.1 µM), for inactives: at the highest dose activity change, negative = inhibition, usual class: inhibitors; also: potency is read from the fitted curve at half-maximal effect; 0% is about no effect
* hit, by the source's call; ? = inconclusive; . = not tested or not shown; [ ] = dose if it differs, or a comment. Rows were chosen to be rich in hits. Some 11% of all compounds tested hit in one or more screens of this group. Unless noted, calls follow the shape of the dose curve; as a rule, active = well fitted curve in the direction sought with a large enough effect; inconclusive = small, poorly fitted or top-dose-only effect, or another doubt; inactive = no such curve, though single readings can be large; an effect the other way counts as inactive or inconclusive.

SMILES	PI5P4K alpha inh	JMJD2A Tudor	L3MBTL1 inh-1	HP1b binding inh	G9a inh	BAZ2B block	L3MBTL1 inh-2	L3MBTL1 ctr
Cc1ccc(CN2C(=O)N/C(=C\c3cccn3-c3cccc(C(=O)O)c3)C2=O)cc1	?	45µM*	2.5µM*	?	16µM*	35µM*	2.7*	-20%
Cc1nn(CCc2nc(-c3ccco3)cs2)c2[nH]c(=O)cc(C(F)(F)F)c12	.	79µM*	35µM*	?	?	?	21*	3%
CCOc1ccc(N2C(=O)CC(Sc3nc4ccc(OCC)cc4s3)C2=O)cc1 (centres undefined)	1	-8%	.	70%	.	.	.	.
COc1ccc(S(=O)(=O)c2c(Nc3ccc(C)cc3)sc(C(=O)c3ccc4c(c3)OCO4)c2N)cc1	.	-17%	.	22%[57 µM]	-33%[59 µM]	-16%	.	.
O=C1CCCC(O)=C1Sc1ccccc1C(=O)O	-16	22µM*	16µM*	25µM*	25µM*	79µM*	2.4*	?
CCC(=O)N1c2ccccc2CC1C(=O)NCCc1ccc(Cl)cc1 (centres undefined)	.	-9%	.	41%	16%[59 µM]	-10%	.	.
CCCc1cnc2c(c1SCc1cccc(F)c1)c(=O)n(C)c(=O)n2C	.	7%	.	49%	?	0%	.	.
CCCNC(=O)c1ccc(N2CCC3(CC2)CC(c2ccccc2)=NO3)c(N)c1	-1	-9%	4%	24%	.	0%	.	.
CC(=O)Nc1ccc(C(=O)/C=C/c2ccco2)cc1	-27	?	32µM*	-26%	10µM*	56µM*	9.5*	-10%
O=C(Oc1ccccc1F)c1ccc2c(=O)n3c(nc2c1)CCC3	-1	-12%	35µM*	18%	63µM*	-1%	?	9%
CCCCN1Cc2c(nc3cc(-c4ccco4)[nH]n3c2=O)C1=O	?	-17%	28µM*	57%	?	?	27*	-26%
CN(C)CCNC(=O)C1CCN(c2ncnc3c2nc2n3CCCCC2)CC1	.	-21%	.	30%	-10%[59 µM]	2%	.	.
O=C1OC(c2cccs2)=N/C1=C/c1ccc(-c2cccc(C(=O)O)c2)o1	-70*	50µM*	0.56µM*	?	7.9µM*	25µM*	3.4*	-6%
COc1ccc(S(=O)(=O)NCc2cccnc2)cc1Br	-1	2%	3%	51%	-2%	5%	.	.
CCOc1ccc(OCc2ccc(C(=O)O)o2)cc1	1	-34%	32µM*	8%	?	?	11*	1%
Cn1c(N)c(C(=O)COC(=O)c2cc(-c3ccco3)nc3ccccc23)c(=O)n(Cc2ccccc2)c1=O	.	.	32µM*	.	7.9µM*	?	3.8*	11%
Cc1sc2nc3c4ccccc4c(NCc4ccco4)nn3c(=O)c2c1C	?	8%	15%	30%	-29%[59 µM]	19%	.	.
COc1ccc(CCNC(=O)CCCn2c(=O)c3cccn3c3ccc(F)cc32)cc1OC	.	7%	.	39%	2%[59 µM]	-37%	.	.
COc1ccc(CC(=O)NCc2ccc3c(c2)CCN3C(=O)c2ccc(C)cc2)cc1OC	.	-36%	.	-20%	3%[59 µM]	-38%	.	.
COc1ccc(-c2nc3cnc(N4CCNCC4)nc3n(C3CC3)c2=O)cc1	.	.	.	.	-7%[12.7 µM]	.	.	.
CCOc1ccc(CCNC(=O)c2sc3nc4n(c(=O)c3c2C)CCCC4)cc1	.	-19%	.	4%	-6%[59 µM]	-7%	.	.
CCOC(=O)c1ccc(N2C(=O)c3[nH]nc(-c4ccc(C)cc4)c3C2c2cccc(F)c2)cc1 (centres undefined)	.	-31%	.	9%	-35%[59 µM]	.	.	.
Cc1nc2c([nH]1)c(=O)n(C)c(=O)n2Cc1ccco1	.	-11%	.	21%	-16%[59 µM]	.	.	.
N#CC(=C=[N-])c1nc2ccccc2nc1-[n+]1ccccc1	-7	-19%[57.1 µM]	-4%	-17%	?	-17%	.	.
COc1ccc(NC(=O)c2cccc(F)c2)cc1Cl	2	-1%	.	21%	21%	-6%	.	.
SMILES	PI5P4K alpha inh	JMJD2A Tudor	L3MBTL1 inh-1	HP1b binding inh	G9a inh	BAZ2B block	L3MBTL1 inh-2	L3MBTL1 ctr
Cc1ccc(OCC(=O)c2c(N)n(C)c(=O)n(C)c2=O)c([N+](=O)[O-])n1	-50*	?	7.9µM*	20µM*	60%[12.7 µM]	25µM*	0.84*	?
O=C1CC(c2ccco2)CC(O)=C1C=Nc1cc(Cl)ccc1Cl (centres undefined)	?	?	35µM*	-6%	7.1µM*	50µM*	24*	-1%
O=C(O)C1C2C=CC(O2)C1C(=O)NCCC1=CCCCC1 (centres undefined)	.	-32%	18µM*	42%	?	3%	3.8*	2%
CSc1nc(NCCOCCO)c2sc3nc(-c4ccco4)c4c(c3c2n1)CCC4	-10	-22%	5.6µM*	15%	16µM*	45µM*	2.7*	-6%
CCOc1ccc(OCCCC(=O)N2CCN(S(=O)(=O)c3ccc(Cl)cc3)CC2)cc1	-7	18µM*	32µM*	?	2.8µM*	45µM*	27*	0%
CC(=O)c1ccc(S(=O)(=O)Nc2c(C)nn(C)c2C)cc1	-16	-14%	28µM*	-2%	45µM*	-9%	?	2%
CS(=O)(=O)N1CCC2(CCCN(C(=O)Nc3ccccc3)C2)CC1	.	.	.	.	-3%[12.7 µM]	.	.	.
Oc1ccccc1N=Cc1c(O)ccc2ccccc12	-9	?	28µM*	-3%	7.9µM*	11µM*	6*	12%
Cc1c(C(=O)Nc2cccc(Cl)c2)c2ccccn2c1CCc1ccncc1	0	1%	6%	34%	-15%[59 µM]	-8%	.	.
Cc1cc2c(s1)c1cnn(Cc3cc(F)c(F)c(F)c3)c(=O)c1n2C	.	-19%	.	.	.	.	.	.
O=c1[nH]c(N/N=C\c2ccc3c(c2)OCO3)nc2ccccc12	-13	-8%	-12%	32%	.	-25%	.	.
CCNc1ncc2nc(-c3cc(F)cc(F)c3)c(=O)n(-c3ccccc3)c2n1	.	.	.	.	-4%[12.7 µM]	.	.	.
C[C@H]1CN=C(Nc2ccccc2)N1CC1CCCCC1	2	-18%	1%	45%	14%	0%	.	.
